# Assay results from PubChem BioAssay.
# Unmarked numbers belong to inactive results. Unless noted, no rule for the calls is given here.
# Key:
# [1] = sensitizers of A549 cells to miR-34 induction, primary screen, imaging, A549 dox-inducible miR-34, nuclei and caspase counts (AID 1347080;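 active = compounds whose cell count with miR-34 switched on is under 0.7 times the count with it off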); conditions: A549 miR-34 inducible, Hoechst nuclei count, 48 h, hits give low values
# [2] = inhibitors of Cryptococcus chitosan production, flow cytometry, Cibacron Brilliant Red staining (AID 1347148); conditions: Cryptococcus neoformans chitosan, hits give low values; at 10 µM unless noted;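 also: compound exposure lasted three days at 37 degrees C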
# [3] = test system: Aerobactin synthetase IucA (Klebsiella pneumoniae, hypervirulent); test: IucA enzyme inhibition, biochemical, LOPAC library, absorbance readout (AID 1346212); conditions: IucA enzyme assay, absorbance (OD) readout; hits give low values;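 tested at 8 µM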;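 also: 100% = no compound wells and 0% = no enzyme wells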
structure (smiles),measurement,setting,value
O=C1CC2OCC=C3CN4CC[C@]56c7ccccc7N1C5[C@H]2[C@H]3CC46 (some centres not stated),fold change,[1],0.917
CNC(C)[C@@H]1CC[C@@H](N)[C@@H](OC2[C@@H](N)C[C@@H](N)[C@H](OC3OC[C@](C)(O)[C@H](NC)[C@H]3O)[C@H]2O)O1 (some centres not stated),fold change,[1],0.833
O=C1OCCN1/N=C/c1ccc([N+](=O)[O-])o1,fold change,"[1]; cell number ratio, induced over uninduced",0.857
CC(=O)C1=C(O)C2C3c4c[nH]c5cccc(c45)CC3C(C)(C)N2C1=O (configuration not stated),fold fluorescence,[2],4.14 [at 148.6 µM]
CC(C)C[C@H]1C(=O)N2CCC[C@H]2[C@]2(O)O[C@](NC(=O)[C@@H]3C=C4c5cccc6[nH]c(Br)c(c56)C[C@H]4N(C)C3)(C(C)C)C(=O)N12,remaining activity,[3],108%
CC(Oc1ccc(Oc2cnc3ccc(Cl)cc3n2)cc1)C(=O)O (configuration not stated),remaining activity,[3],108%
CNC(=O)[C@H]1O[C@@H](n2cnc3c(NCc4ccc(N)cc4)ncnc32)[C@H](O)[C@@H]1O,remaining activity,[3],119%
NCCCCCCCCCCN,remaining activity,[3],104%
CN1CC(=O)NC1=NC(=O)Nc1cccc(Cl)c1,remaining activity,[3],98.9%
N=C(N)SCCc1cnc[nH]1,remaining activity,[3],122%
C#C[C@]1(O)CC[C@H]2[C@@H]3CCC4=Cc5nc6nc7ccccc7n6cc5C[C@]4(C)[C@H]3CC[C@@]21C,remaining activity,[3],123%
CN(C)CC[C@@H](c1ccc(Cl)cc1)c1ccccn1,remaining activity,[3],117%
Cc1[nH]c(=O)c(C#N)cc1-c1ccncc1,remaining activity,[3],123%
O=C(Nc1ccccc1)c1cc([N+](=O)[O-])ccc1Cl,remaining activity,[3],115%
COc1ccccc1N1CCN(CCN(C(=O)c2ccc(F)cc2)c2ccccn2)CC1,remaining activity,[3],117%
COc1ccc2c(c1OC)C(=O)O[C@@H]2[C@H]1c2c(cc3c(c2OC)OCO3)CCN1C,remaining activity,[3],112%
O=C(Cc1ccc(Cl)c(Cl)c1)OCCN1CCCC1,remaining activity,[3],117%
CCC(NC(C)C)C(O)c1ccc(O)c(O)c1 (configuration not stated),remaining activity,[3],102%
Cc1ccccc1CNc1ncnc2c1ncn2[C@@H]1O[C@H](CO)[C@@H](O)[C@H]1O,remaining activity,[3],122%
C[C@H](NC(=O)/C(C#N)=C/c1ccc(O)c(O)c1)c1ccccc1,remaining activity,[3],95.7%
COc1cc(-c2ccc(=O)[nH]n2)ccc1OC(F)F,remaining activity,[3],119%
Cc1cccc(C#Cc2ccccc2)n1,remaining activity,[3],123%
C[C@H](NCCc1ccc(O)cc1)[C@H](O)c1ccc(O)cc1,remaining activity,[3],94.5%
C[C@]12CCC(=O)C=C1CC[C@@H]1[C@@H]2[C@@H](O)C[C@@]2(C)[C@H]1CC[C@]2(O)C(=O)CO,remaining activity,[3],104%
CC(C)(C)c1cc(/C=C(\C#N)C(N)=S)cc(C(C)(C)C)c1O,remaining activity,[3],97.1%
O=c1[nH]c(=O)n([C@H]2C[C@H](O)[C@@H](CO)O2)cc1/C=C/Br,remaining activity,[3],123%
COc1cccc(-c2cc(=O)c3ccccc3o2)c1N,remaining activity,[3],95.7%
CNC(=O)[C@H]1O[C@@H](n2cnc3c(NCc4cccc(I)c4)ncnc32)[C@H](O)[C@@H]1O,remaining activity,[3],114%
Cn1ccc2cc(NC(=O)Nc3cccnc3)ccc21,remaining activity,[3],117%
C[C@]12CC[C@@H]3c4ccc(O)cc4CC[C@H]3[C@@H]1CC[C@@H]2O,remaining activity,[3],99.8%
COc1ccccc1NC(=O)Nc1nc(-c2cccnc2)nc2ccccc12,remaining activity,[3],105%
NC(=NCc1ccc(Cl)c(Cl)c1)NC(=O)c1nc(Cl)c(N)nc1N,remaining activity,[3],105%
Cc1cc2c(cc1Cl)N(C(=O)Nc1cccc3ncccc13)CC2,remaining activity,[3],103%
CN(C)CC/C=C1/c2ccccc2Sc2ccc(Cl)cc21,remaining activity,[3],115%
Cc1nc(N=Nc2ccc(S(=O)(=O)O)cc2S(=O)(=O)O)c(COP(=O)(O)O)c(C=O)c1O,remaining activity,[3],106%
C[C@H]1O[C@@H](n2cc(F)c(=O)[nH]c2=O)[C@H](O)[C@@H]1O,remaining activity,[3],98.9%
CC[C@H]1CN2CCc3cc(OC)c(OC)cc3[C@@H]2C[C@@H]1C[C@H]1NCCc2cc(OC)c(OC)cc21,remaining activity,[3],123%
CC[N+](CC)(CC)CCOc1ccc(/C=C/c2ccccc2)cc1,remaining activity,[3],118%
NC(=O)C1=CN(C2OC(COP(=O)(O)OP(=O)(O)OC[C@H]3O[C@@H](n4cnc5c(N)ncnc54)C(OP(=O)(O)O)[C@H]3O)C(O)C2O)C=CC1 (some centres not stated),remaining activity,[3],112%
COc1ccccc1CNCCCCCCNCCCCCCCCNCCCCCCNCc1ccccc1OC,remaining activity,[3],91.3%
CC(=O)[C@]1(O)Cc2c(O)c3c(c(O)c2[C@@H](O[C@H]2C[C@H](N)[C@H](O)[C@H](C)O2)C1)C(=O)c1ccccc1C3=O,remaining activity,[3],125%
NO,remaining activity,[3],100%
CCCCCCCCCC[Si](C)(C)CCC(=O)NC(Cc1ccc(C)cc1)c1ccccc1 (configuration not stated),remaining activity,[3],116%
CCCCCCCC/C=C\CCCCCCCC(=O)O,remaining activity,[3],119%
CN(CC[C@@H](Oc1ccc(C(F)(F)F)cc1)c1ccccc1)CC(=O)O,remaining activity,[3],118%
COc1cc2nc(N3CCN(C(=O)OCc4ccccc4)[C@H](C(=O)NC(C)(C)C)C3)nc(N)c2cc1OC,remaining activity,[3],91.6%
Cc1nc(N=Nc2cc(S(=O)(=O)O)c3cc([N+](=O)[O-])cc(S(=O)(=O)O)c3c2)c(COP(=O)(O)O)c(C=O)c1O,remaining activity,[3],118%
O=C1Cc2c([nH]c3ccc(Br)cc23)-c2ccccc2N1,remaining activity,[3],125%
NC(N)=NCc1cccc(I)c1,remaining activity,[3],118%
COc1cc2c(CCNC(C)=O)c[nH]c2cc1Cl,remaining activity,[3],115%
Cc1ccc(O)c(N=Nc2ccccc2)n1,remaining activity,[3],82.6%
C[C@]1(C2CCCC2)Cc2cc(OCC(=O)O)c(Cl)c(Cl)c2C1=O,remaining activity,[3],113%
C[C@H](Cc1ccc(O)c(O)c1)[C@@H](C)Cc1ccc(O)c(O)c1,remaining activity,[3],117%
O=C(O)c1cc([N+](=O)[O-])ccc1NCCCc1ccccc1,remaining activity,[3],118%
CC(C)CN(C)c1nc(N)c(C(=O)N=C(N)N)nc1Cl,remaining activity,[3],114%
CN1CCCC1c1cccnc1 (configuration not stated),remaining activity,[3],115%
NCCCCNCCCN,remaining activity,[3],107%
N=c1c[n+](N2CCOCC2)[n-]o1,remaining activity,[3],108%
COc1ccc(/C=C/C(=O)Nc2ccccc2C(=O)O)cc1OC,remaining activity,[3],92.2%
NOCC(=O)O,remaining activity,[3],124%
N[C@@H](Cc1ccc(F)cc1)C(=O)O,remaining activity,[3],95%
CN(Cc1cnc2nc(N)nc(N)c2n1)c1ccc(C(=O)N[C@@H](CCC(=O)O)C(=O)O)cc1,remaining activity,[3],117%
CNc1cc(NS(=O)(=O)c2ccc(N)cc2)nc(NC)n1,remaining activity,[3],104%
OCCN1CCN(CCCN2c3ccccc3C=Cc3ccccc32)CC1,remaining activity,[3],117%
CNC(=O)[C@H]1O[C@@H](n2cnc3c(N)ncnc32)C(O)[C@H]1O (some centres not stated),remaining activity,[3],129%
C[C@H](O)C(=O)C1=Nc2c(nc(N)[nH]c2=O)NC1,remaining activity,[3],109%
CC(=O)N[C@@H](Cc1c[nH]c2ccccc12)C(=O)OCc1cc(C(F)(F)F)cc(C(F)(F)F)c1,remaining activity,[3],117%
CCCCCCCC/C=C\CCCCCCCC(=O)NCCc1ccc(O)c(O)c1,remaining activity,[3],109%
N=C(N)c1ccccc1,remaining activity,[3],121%
CNc1ncnc2c1ncn2[C@@H]1O[C@H](CO)[C@@H](O)[C@H]1O,remaining activity,[3],125%
CC(C)Cc1ccc([C@H](C)C(=O)O)cc1,remaining activity,[3],111%
Brc1c(Br)c(Br)c2n[nH]nc2c1Br,remaining activity,[3],120%
Brc1c(Br)c(Br)c2[nH]cnc2c1Br,remaining activity,[3],110%
CCCn1c(=O)c2[nH]c(-c3ccc(OCC(=O)NCCN)cc3)nc2n(CCC)c1=O,remaining activity,[3],109%
S=C(S)OC1CC2CC1C1CCCC21 (configuration not stated),remaining activity,[3],94.5%
Nc1nc(N)c2nc(CNc3ccc(C(=O)N[C@@H](CCC(=O)O)C(=O)O)cc3)cnc2n1,remaining activity,[3],112%
CN1CCC(=C2c3ccccc3C=Cc3ccccc32)CC1,remaining activity,[3],123%
COc1ccc(NC=O)c(C(=O)CCNC(C)=O)c1,remaining activity,[3],95%
CN1CC(O)C(O)C(O)C1CO (configuration not stated),remaining activity,[3],105%
O=C(O)C1(C(=O)O)CCC1.[NH2-].[NH2-].[Pt+2],remaining activity,[3],113%
CC(C(=O)O)c1ccc(CC2CCCC2=O)cc1 (configuration not stated),remaining activity,[3],120%
O=c1[nH]c2cc(Cl)ccc2c(O)c1-c1cccc(Oc2ccccc2)c1,remaining activity,[3],120%
c1cnc2c(c1)ccc1cccnc12,remaining activity,[3],101%
CNCCCC1c2ccccc2C=Cc2ccccc21,remaining activity,[3],101%
CC(CCc1ccc(O)cc1)NCCc1ccc(O)c(O)c1 (configuration not stated),remaining activity,[3],98.4%
CC(N)=NCCCC[C@@H](N)C(=O)O,remaining activity,[3],124%
CNCCc1cnc(CCC(c2ccccc2)c2ccccc2)[nH]1,remaining activity,[3],110%
